Laboratory results as given in the supplement of paper PMC12636033.
± gives the standard deviation of the averaged measurements. The full ranking holds about 33,000 sequences; the median of “E-score (rank enrichment, -0.5 to 0.5)” is about -0.0075, and the highest 2% start at about 0.23. Only a selection was taken, and the highest values are over-represented in it overall.

Test system: WT Max(13-93) synthetic (M65Nle)
Assay: PBM 8-mer E-score (E-score (rank enrichment, -0.5 to 0.5)); higher = stronger preferential binding
Protocol: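 Protein binding microarray (universal PBM chip covering all 10-mers in fixed probe flanks) with chemically synthesized human Max(13-93) bHLH-LZ analogs (not full-length Max) bearing noncanonical residues (hArg, Tha, Aib, Nle at 65) and aromatic Cys staples. Read-out per 8-mer (and its reverse complement): E-score (rank-based enrichment, -0.5 to 0.5) and Z-score of median probe intensity.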

| Sequence | PBM 8-mer E-score |
| --- | --- |
| ACACACAT | 0.208 ± 0.024 |
| GCTTAGGA | -0.105 ± 0.036 |
| AATTAAGC | 0.0692 ± 0.079 |
| AATGATAC | 0.2224 ± 0.00047 |
| ACTCGGTG | -0.111 ± 0.026 |
| CCGTGCTC | -0.0456 ± 0.034 |
| ATAAATAG | 0.18 ± 0.017 |
| CCAATGGC | -0.126 ± 0.23 |
| AGCCGGAC | -0.207 ± 0.036 |
| CAGTGAGC | -0.263 ± 0.02 |
| AAGTTGGG | -0.0303 ± 0.066 |
| AATTATAC | 0.1451 ± 0.00023 |
| GTGCACAA | -0.0677 ± 0.047 |
| GGAATAAA | 0.0114 ± 0.13 |
| TGTATACA | 0.307 ± 0.074 |
| GCGCTCAC | -0.00351 ± 0.038 |
| ATGGAGGC | -0.00616 ± 0.011 |
| ATCACATG | 0.37 ± 0.017 |
| AGTGGAGG | 0.0658 ± 0.0029 |
| GAATCACA | -0.023 ± 0.11 |
| AAAGCATT | 0.14 ± 0.0086 |
| CATGCTAG | 0.241 ± 0.034 |
| ACCCGAAC | -0.0582 ± 0.096 |
| ACGATATG | 0.0765 ± 0.093 |
| CGCTCCAG | -0.224 ± 0.12 |

| Sequence | PBM 8-mer E-score |
| --- | --- |
| CTTTGCCA | -0.107 ± 0.097 |
| CCACGAGG | 0.365 ± 0.052 |
| ACATGATA | 0.269 ± 0.038 |
| CTCAACAC | 0.202 ± 0.084 |
| CCGTGCAG | -0.0417 ± 0.026 |
| CTATTTTA | 0.0787 ± 0.12 |
| GCGTGTAC | 0.125 ± 0.015 |
| ACGGCCAT | -0.0405 ± 0.11 |
| AGGAGGTA | -0.168 ± 0.047 |
| CATGACAC | 0.29 ± 0.036 |
| GCCCTGAC | 0.0594 ± 0.023 |
| ATACCAAA | 0.124 ± 0.029 |
| GTAATGTA | 0.0754 ± 0.18 |
| CAATGTGA | 0.179 ± 0.0028 |
| ACGTGTAC | 0.354 ± 0.014 |
| CGCATCAG | -0.138 ± 0.15 |
| GCCTACAC | -0.0291 ± 0.029 |
| TAACATAA | 0.244 ± 0.0065 |
| ATGAATGC | 0.114 ± 0.14 |
| ACCATATG | 0.221 ± 0.0037 |
| ACGTGTTC | 0.278 ± 0.11 |
| AAACTATA | 0.144 ± 0.062 |
| GACACCGC | -0.206 ± 0.08 |
| ATTTACCG | 0.17 ± 0.0023 |
| CGTATTCC | -0.096 ± 0.036 |

| Sequence | PBM 8-mer E-score |
| --- | --- |
| GATAATTA | 0.157 ± 0.17 |
| GTGCCTCA | -0.133 ± 0.12 |
| GGATGATA | -0.00911 ± 0.064 |
| CTATTTAA | 0.0374 ± 0.0014 |
| ATATGTGA | 0.278 ± 0.14 |
| AACGCAGT | -0.173 ± 0.062 |
| GTAGGTAA | 0.232 ± 0.042 |
| CTGTCATA | 0.113 ± 0.023 |
| AACAATAT | 0.252 ± 0.089 |
| AACAGTTG | -0.0604 ± 0.064 |
| GAGTGGTA | -0.108 ± 0.011 |
| CTAGCGCC | -0.283 ± 0.024 |
| CGTTTTGA | -0.0368 ± 0.12 |
| ACGTGAAC | 0.0244 ± 0.025 |
| TCATGTAA | 0.148 ± 0.0053 |
| CCAATGTA | -0.0337 ± 0.034 |
| ATAAATTA | 0.324 ± 0.038 |
| AATGCTAG | -0.0447 ± 0.064 |
| CGCCTTAG | -0.0361 ± 0.042 |
| ATGCGATG | 0.054 ± 0.083 |
| GCGGTGAC | -0.146 ± 0.14 |
| CGCTTCCG | -0.206 ± 0.041 |
| GGCGACTA | -0.0354 ± 0.12 |
| CAAAATAC | 0.189 ± 0.047 |
| CGTCGGGA | -0.106 ± 0.096 |

| Sequence | PBM 8-mer E-score |
| --- | --- |
| CGTATGGA | -0.00324 ± 0.07 |
| GATATTAC | 0.237 ± 0.02 |
| AAAAACAC | 0.251 ± 0.05 |
| GCCCCGCC | 0.172 ± 0.053 |
| AAATGACC | 0.0445 ± 0.18 |
| CTATCTGC | -0.0743 ± 0.063 |
| CGCCACGA | -0.137 ± 0.15 |
| ATATATCA | 0.19 ± 0.073 |
| CTTAACAC | 0.135 ± 0.068 |
| ACATGTAG | 0.329 ± 0.031 |
| ACAGTATA | 0.134 ± 0.0089 |
| CAACGTGG | 0.172 ± 0.03 |
| GTTCATTA | 0.113 ± 0.06 |
| AATTCATG | 0.132 ± 0.0098 |
| ATATTATA | 0.309 ± 0.018 |
| ATGTTATC | 0.0836 ± 0.016 |
| ACGCTACT | -0.103 ± 0.057 |
| AATGCAGG | 0.087 ± 0.07 |
| ACCAAAGA | 0.003 ± 0.046 |
| ACATGTCA | 0.204 ± 0.057 |
| CAAATCAC | 0.0214 ± 0.064 |
| ATTAACAC | 0.247 ± 0.019 |
| AATTATCA | 0.273 ± 0.083 |
| AGGGAGTC | -0.0877 ± 0.012 |
| GATCTTAA | 0.0118 ± 0.0058 |

| Sequence | PBM 8-mer E-score |
| --- | --- |
| ATGTTCCC | 0.0189 ± 0.083 |
| ATCTTCAG | 0.0326 ± 0.1 |
| CACATGGC | 0.343 ± 0.039 |
| ATTTCGCG | 0.16 ± 0.065 |
| AAACAAAA | 0.284 ± 0.023 |
| CTTTCTAA | 0.0817 ± 0.047 |
| CCTAGTCA | -0.0758 ± 0.01 |
| AAACAAGT | 0.0146 ± 0.12 |
| CATTCGCG | 0.0727 ± 0.022 |
| CGCCGTTC | -0.101 ± 0.024 |
| AAAACAAT | 0.259 ± 0.0082 |
| TCTCGGAA | -0.232 ± 0.095 |
| CCGCATGC | 0.2 ± 0.02 |
| GTGCTGGA | -0.0429 ± 0.077 |
| CATAAGCG | -0.0132 ± 0.16 |
| AACAAAAT | 0.301 ± 0.016 |
| GTGATGTA | 0.239 ± 0.0057 |
| CTCCTAAC | 0.24 ± 0.12 |
| CTGTGTTA | 0.0459 ± 0.023 |
| CTCATAGA | -0.0903 ± 0.024 |
| ACTACAAG | -0.03 ± 0.032 |
| CGTATACG | 0.241 ± 0.024 |
| AAAATATG | 0.21 ± 0.0022 |
| CACATAAA | 0.106 ± 0.099 |
| AGCTGGAT | -0.164 ± 0.054 |

| Sequence | PBM 8-mer E-score |
| --- | --- |
| ACCGCGTA | 0.0537 ± 0.048 |
| CGCTTCCC | -0.0261 ± 0.049 |
| AGCCTGAC | -0.0941 ± 0.14 |
| CACTCCAA | -0.103 ± 0.025 |
| CCCCTATC | -0.00604 ± 0.055 |
| CCCCTAGA | 0.0696 ± 0.042 |
| CAAAATGG | 0.116 ± 0.0099 |
| TCATGCGA | 0.034 ± 0.055 |
| CAAAATGC | 0.0988 ± 0.086 |
| ACCATGCT | 0.277 ± 0.028 |
| ATACAAAT | 0.249 ± 0.035 |
| CGGACCTA | -0.0947 ± 0.063 |
| CGTGGGGC | 0.119 ± 0.11 |
| TAAATACA | 0.248 ± 0.0097 |
| GGTATTTA | 0.0645 ± 0.18 |
| CCAGCGGA | -0.175 ± 0.022 |
| GTGGTTTA | 0.179 ± 0.053 |
| AATTTATA | 0.301 ± 0.057 |
| AACACGCA | 0.134 ± 0.0072 |
| TGCATTAA | 0.26 ± 0.051 |
| AAGCACGG | 0.0974 ± 0.06 |
| CCAAACTA | 0.165 ± 0.012 |
| AATACCAA | 0.0858 ± 0.08 |
| CCGGCCCA | -0.197 ± 0.085 |
| ACTAGTAA | 0.256 ± 0.1 |

| Sequence | PBM 8-mer E-score |
| --- | --- |
| AACACGTG | 0.4954 ± 0.001 |
| TCAAAGGA | 0.0761 ± 0.07 |
| AAGGCATG | 0.207 ± 0.081 |
| CTCCCAGA | -0.18 ± 0.049 |
| AAGTGGGA | 0.212 ± 0.0035 |
| CGAGAACC | -0.00648 ± 0.079 |
| CTGATGTA | 0.0268 ± 0.064 |
| ACTAGGTA | 0.102 ± 0.04 |
| CGTGTCTC | 0.201 ± 0.035 |
| ACTATATA | 0.274 ± 0.0075 |
| GAGCTGGA | -0.13 ± 0.0049 |
| GAAAACGA | 0.0526 ± 0.057 |
| CAGGTGCG | -0.186 ± 0.068 |
| AAGATATA | 0.253 ± 0.046 |
| TACATAAA | 0.234 ± 0.02 |
| ACCCAATG | -0.141 ± 0.067 |
| AACGTGAA | -0.0163 ± 0.062 |
| ACGTGTTA | 0.333 ± 0.053 |
| AGAATAAA | 0.262 ± 0.034 |
| GCGTGGCC | 0.0675 ± 0.016 |
| AGTTAACA | 0.0439 ± 0.0024 |
| GATGTGGA | 0.152 ± 0.011 |
| ACCTAATG | 0.00028 ± 0.0032 |
